Results taken from PubChem BioAssay (NCATS).
Inconclusive results are not listed. Unmarked numbers belong to inactive results. The source made the active and inactive calls. Calls follow the shape of the dose curve; as a rule, active = well fitted cell-killing curve with a large enough effect; inconclusive = small, poorly fitted or top-dose-only effect, or effect the other way; inactive = no such curve, though single readings can be large or run the other way. Positions of bridges follow the written chain, without caps; N, C: chain ends. Non-standard residues stand in square brackets, D forms with d. Residues, ends and D or L forms follow the SMILES beside them. ξ: configuration not given here. *: point of attachment. Octanoyl(6-Me) = CCC(C)CCCCC(=O)*; ξThr(3R) = C[C@@H](O)C(N)C(=O)O; dDab = NCC[C@@H](N)C(=O)O; Dab = NCC[C@H](N)C(=O)O

Test: Quantitative High-Throughput drug screen in 47 multiple myeloma cell lines against the NCATS MIPE library collection: Delta47_JCRB cell viability assay (AID 1918925; also: nearly all actives have a fitted effect of over 45% in size;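 as to viability (% of DMSO): 0% = media-only wells and 100% = DMSO-only wells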)
Details: Delta47 myeloma viability, CellTiter-Glo ATP, 48 h; series mostly up to 45.8 µM; viability (% of DMSO): at the top concentration
In short: (§1)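 Approved and investigational drugs from MIPE 4.0 were added by pin tool to 500 cells per well. After 48 hours at 37C, ATP-based CellTiter-Glo luminescence indicated remaining viability.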
Potency is read from the fitted curve at half-maximal effect.

SMILES	Potency	viability (% of DMSO)
O=c1c(O)c(-c2ccc(O)c(O)c2)oc2cc(O)ccc12	11.8 µM (active)	
O=C(O)C[C@H](O)C[C@H](O)C=Cc1c(C2CC2)nc2ccccc2c1-c1ccc(F)cc1	8.33 µM (active)	
COc1cccc2c1C(=O)c1c(O)c3c(c(O)c1C2=O)C[C@@](O)(C(C)=O)C[C@H]3O[C@H]1C[C@H](N)[C@H](O)[C@H](C)O1	0.0418 µM (active)	
CCCCCN=C(N)NN=Cc1c[nH]c2ccc(OC)cc12	13.2 µM (active)	
Nc1nc(N)c2nc(-c3cccc(O)c3)c(-c3cccc(O)c3)nc2n1	5.9 µM (active)	
O=S(=O)(O)CCSSCCS(=O)(=O)O		130%
O=C(Nc1cccc(Nc2ncc(Br)c(NCCc3cnc[nH]3)n2)c1)N1CCCC1	4.18 µM (active)	
C[C@]12CCC(=O)C=C1[C@@H]1CC1[C@H]1[C@H]3[C@@H]4C[C@H]4[C@@]4(CCC(=O)O4)[C@@]3(C)CC[C@H]12 (stereo partly drawn)		89.9%
CO[C@@H]1[C@@H](O)[C@H](O)[C@@H](n2c3c(Cl)cccc3c3c4c(c5c6cccc(Cl)c6[nH]c5c32)C(=O)NC4=O)O[C@@H]1CO	0.59 µM (active)	
O=C1NC(=O)[C@@H](c2cn3c4c(cccc24)CCC3)[C@H]1c1c[nH]c2ccccc12	0.235 µM (active)	
COc1ccc(S(=O)(=O)Nc2cccnc2Nc2ccc(O)cc2)cc1	0.0264 µM (active)	
O=C(C[C@@H]1CC=CCCC(=O)O[C@H](c2ccccc2)CNC1=O)NCc1ccc(Cl)cc1	10.5 µM (active)	
C#CCC(Cc1cnc2nc(N)nc(N)c2n1)c1ccc(C(=O)N[C@@H](CCC(=O)O)C(=O)O)cc1 (stereo partly drawn)		125%
CC(C)(N)c1ccc(-c2nc3ccccc3nc2-c2ccccc2)cc1	5.9 µM (active)	
CCCCCCCCCCCCc1ccc(S(=O)(=O)Nc2nncs2)cc1	0.935 µM (active)	
CC(=CC(=O)Nc1ccccc1C(=O)O)c1ccc2ccccc2c1	14.8 µM (active)	
C[C@H](O)[C@@H]1C(=O)N2C(C(=O)O)=C(S[C@@H]3CN[C@H](CNS(N)(=O)=O)C3)[C@@H](C)[C@@H]12		127%
C=C1C(=CC=C2CCC[C@]3(C)[C@@H]([C@H](C)CCCC(C)(C)O)CC[C@@H]23)C[C@@H](O)C[C@@H]1O	9.35 µM (active)	
O=C(O)C=Cc1ccc(Cn2ccnc2)cc1		125%
CC(=O)O[C@H]1C[C@@H]2CC[C@H]3[C@H]4C[C@H]([N+]5(C)CCCCC5)[C@@H](OC(C)=O)[C@@]4(C)CC[C@@H]3[C@@]2(C)C[C@H]1N1CCCCC1		150%
Cc1ccc2nc(NCCN)c3ncc(C)n3c2c1	5.9 µM (active)	
CCC(C)CCCCC(=O)N[C@@H](CCN)C(=O)NC(C(=O)N[C@H](CCN)C(=O)N[C@@H]1CCNC(=O)C([C@@H](C)O)NC(=O)[C@@H](CCN)NC(=O)[C@@H](CCN)NC(=O)[C@@H](CC(C)C)NC(=O)[C@H](Cc2ccccc2)NC(=O)[C@H](CCN)NC1=O)[C@@H](C)O (stereo partly drawn) ({Octanoyl(6-Me)}-[Dab][ξThr(3R)][dDab][dDab][Dab]F[dL][dDab][dDab][ξThr(3R)]; lactam 4-C)		96.6%
COc1ccc2c(c1OC)C(=O)OC2[C@H]1c2c(cc3c(c2OC)OCO3)CCN1C (stereo partly drawn)	0.187 µM (active)	
CC[C@]12C=CCN3CC[C@@]4(c5cc([C@@]6(C(=O)OC)C[C@H]7C[C@@H](C(C)(F)F)CN(Cc8c6[nH]c6ccccc86)C7)c(OC)cc5N(C)[C@H]4[C@@](O)(C(=O)OC)[C@H]1OC(C)=O)[C@@H]32	0.0093 µM (active)	
CC(=O)O[C@]1(C(C)=O)CC[C@H]2[C@@H]3C=C(C)C4=CC(=O)CC[C@]4(C)[C@@H]3CC[C@@]21C	8.33 µM (active)	
CC(C)c1cc(C(C)C)c(CC(=O)NS(=O)(=O)Oc2c(C(C)C)cccc2C(C)C)c(C(C)C)c1		110%
COc1cc2c(cc1O)CCC1C2CC[C@@]2(C)C1CC[C@@H]2O (stereo partly drawn)	2.64 µM (active)	

Test: Quantitative High-Throughput drug screen in 47 multiple myeloma cell lines against the NCATS MIPE library collection: EJM_DSMZ cell viability assay (AID 1918926; also: nearly all actives have a fitted effect of over 30% in size;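 as to viability, % of control: 100% = DMSO-only wells and 0% = media-only wells without cells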)
Details: EJM myeloma cell viability, CellTiter-Glo ATP, 48 h; series mostly up to 45.8 µM; viability, % of control: at the top concentration
In short: as §1

SMILES	Potency	viability, % of control
O=c1c(O)c(-c2ccc(O)c(O)c2)oc2cc(O)ccc12	20.9 µM (active)	
COc1cccc2c1C(=O)c1c(O)c3c(c(O)c1C2=O)C[C@@](O)(C(C)=O)C[C@H]3O[C@H]1C[C@H](N)[C@H](O)[C@H](C)O1	0.105 µM (active)	
CCCCCN=C(N)NN=Cc1c[nH]c2ccc(OC)cc12	13.2 µM (active)	
Nc1nc(N)c2nc(-c3cccc(O)c3)c(-c3cccc(O)c3)nc2n1	18.7 µM (active)	
O=C(Nc1cccc(Nc2ncc(Br)c(NCCc3cnc[nH]3)n2)c1)N1CCCC1	16.6 µM (active)	
Cc1noc(-c2ccc(CSCCC(=O)O)cc2)c1NC(=O)OC(C)c1ccccc1Cl (stereo not drawn)		92.1%
COc1cc(C(=O)NC2CCN(C)CC2)ccc1Nc1ncc2c(n1)N(C1CCCC1)CCC(=O)N2C(C)C	16.6 µM (active)	
CO[C@@H]1[C@@H](O)[C@H](O)[C@@H](n2c3c(Cl)cccc3c3c4c(c5c6cccc(Cl)c6[nH]c5c32)C(=O)NC4=O)O[C@@H]1CO	2.64 µM (active)	
O=C1NC(=O)[C@@H](c2cn3c4c(cccc24)CCC3)[C@H]1c1c[nH]c2ccccc12	20.9 µM (active)	
COc1ccc(S(=O)(=O)Nc2cccnc2Nc2ccc(O)cc2)cc1	0.296 µM (active)	
COc1cc(C(C)C)c(Oc2cnc(NC(CO)CO)nc2N)cc1I	0.469 µM (active)	
O=C(C[C@@H]1CC=CCCC(=O)O[C@H](c2ccccc2)CNC1=O)NCc1ccc(Cl)cc1	0.0012 µM (active)	
CNC(=O)Nc1ccc(-c2nc(N3CC4CCC(C3)O4)c3cnn(C4CCC5(CC4)OCCO5)c3n2)cc1	3.32 µM (active)	
CCC[C@H]1C[C@H](C(=O)N[C@@H]([C@@H]2O[C@@H](SC)[C@@H](O)[C@@H](O)[C@@H]2O)[C@H](C)Cl)N(C)C1		117%
CC(C)(N)c1ccc(-c2nc3ccccc3nc2-c2ccccc2)cc1	23.5 µM (active)	
C[C@](Cc1c[nH]c2ccccc12)(NC(=O)OC1C2CC3CC(C2)CC1C3)C(=O)NC[C@H](NC(=O)CCC(=O)O)c1ccccc1 (stereo partly drawn)		113%
C[C@H](O)[C@@H]1C(=O)N2C(C(=O)O)=C(S[C@@H]3CN[C@H](CNS(N)(=O)=O)C3)[C@@H](C)[C@@H]12		106%
C=C1C(=CC=C2CCC[C@]3(C)[C@@H]([C@H](C)CCCC(C)(C)O)CC[C@@H]23)C[C@@H](O)C[C@@H]1O	2.35 µM (active)	
O=C(O)C=Cc1ccc(Cn2ccnc2)cc1		106%
CC(=O)O[C@H]1C[C@@H]2CC[C@H]3[C@H]4C[C@H]([N+]5(C)CCCCC5)[C@@H](OC(C)=O)[C@@]4(C)CC[C@@H]3[C@@]2(C)C[C@H]1N1CCCCC1		87.6%
CC(C)n1cnc2c(NCCc3ccc(O)cc3)nc(-c3csc4ccccc34)nc21	5.9 µM (active)	
Cc1ccc2nc(NCCN)c3ncc(C)n3c2c1	1.48 µM (active)	
CCC(C)CCCCC(=O)N[C@@H](CCN)C(=O)NC(C(=O)N[C@H](CCN)C(=O)N[C@@H]1CCNC(=O)C([C@@H](C)O)NC(=O)[C@@H](CCN)NC(=O)[C@@H](CCN)NC(=O)[C@@H](CC(C)C)NC(=O)[C@H](Cc2ccccc2)NC(=O)[C@H](CCN)NC1=O)[C@@H](C)O (stereo partly drawn) ({Octanoyl(6-Me)}-[Dab][ξThr(3R)][dDab][dDab][Dab]F[dL][dDab][dDab][ξThr(3R)]; lactam 4-C)		99.4%
COc1ccc2c(c1OC)C(=O)OC2[C@H]1c2c(cc3c(c2OC)OCO3)CCN1C (stereo partly drawn)	2.09 µM (active)	
NC1=N[C@H]2[C@H](CS[C@H]2CCCCC(=O)O)N1		90% [at 23.2 µM]
CC(=O)O[C@]1(C(C)=O)CC[C@H]2[C@@H]3C=C(C)C4=CC(=O)CC[C@]4(C)[C@@H]3CC[C@@]21C		85.1%
